Where “and” joins values, the source holds several entries; their conditions need not be identical. Equal entries are not always repeated. Inconclusive results are not listed. Calls of active or inactive are those of the source. Unless noted, no rule for the calls is given here.
Experiments:
[1] = qHTS profiling for inhibitors of Plasmodium falciparum (3D7) proliferation (AID 743322);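 also: infected erythrocytes exposed to compound for 72 h before lysis; 100% = DMSO vehicle wells and 0% = 0.29 µM artemisinin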; settings: P. falciparum 3D7 proliferation; at 28.7 µM (top of the series)
Method in brief: (§1)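 Parasite DNA was quantified by SYBR Green I fluorescence (ex 485, em 535 nm) after overnight lysis in saponin/Triton buffer at room temperature. Cultures at 0.3% parasitemia and 2.5% hematocrit were first exposed to compound for 72 h at 37 C; signals were normalised to artemisinin (0.29 uM) and vehicle wells.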

[2] = qHTS profiling for inhibitors of Plasmodium falciparum (DD2) proliferation (AID 743323); settings: lower = more inhibition; at 28.7 µM (top of the series)
Method in brief: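 1536-well qHTS; infected RBCs 0.3% parasitemia/2.5% Hct final; cpd 72 h 37 C 5% CO2; lysis buffer + SYBR Green I, o/n RT dark; FI 485/535; norm. to 0.29 uM artemisinin and DMSO, plate-stack corrected.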

[3] = qHTS profiling of the MIPE4 collection as inhibitors of Plasmodium falciparum (3D7) proliferation (AID 743344);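 also: scaled between DMSO vehicle wells and 0.29 µM artemisinin as full inhibition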; settings: P. falciparum 3D7 in erythrocytes, SYBR Green DNA fluorescence, 72 h
Method in brief: as §1

[4] = qHTS profiling of the MIPE4 collection as inhibitors of Plasmodium falciparum (DD2) proliferation (AID 743345); settings: P. falciparum Dd2 in erythrocytes, SYBR Green DNA, 72 h
Method in brief: as §1

[5] = qHTS profiling of the MIPE4 collection as inhibitors of Plasmodium falciparum (DD2) proliferation (Rep 2) (AID 743346); settings: P. falciparum Dd2 in erythrocytes, SYBR Green DNA, 72 h
Method in brief: as §1

[6] = qHTS profiling of the MIPE4 collection as inhibitors of Plasmodium falciparum (HB3) proliferation (AID 743347);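 also: plate controls were DMSO vehicle wells for no effect and artemisinin wells for full effect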; settings: P. falciparum HB3 in erythrocytes, SYBR Green DNA, 72 h
Method in brief: as §1

[7] = High-throughput drug toxicity screening in the BPDCN cell line Gen2.2 (AID 1224824); settings: Gen2.2 BPDCN cells; at 45.8 µM (top of the series) unless noted;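 also: cells exposed to compounds for 48 h before reading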
Method in brief: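 Gen2.2, 500 cells/well, phenol red-free RPMI/10% FBS/Pen-Strep; 48 h cpd, 37 °C/5% CO2; CTG lum, 15 min RT. Norm: DMSO = 100%, bortezomib 9.2 uM final = 0%.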

[8] = High-throughput drug toxicity screening in the BPDCN cell line Cal-1 (AID 1224825); settings: Cal-1 BPDCN cell viability, qHTS; at 45.8 µM (top of the series) unless noted
Method in brief: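 CellTiter-Glo luminescence after 48 h compound exposure; percent activity scaled with DMSO as 100% and bortezomib (9.2 uM final) as 0%. Cal-1 cells seeded at 500/well in RPMI, 10% FBS, no phenol red.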

[9] = qHTS assay for measurement of the activity of small molecule inhibitors on Zika virus induced Caspase-3 activity in human iPSC derived neural progenitor cells (hNPCs) (AID 1224857; active = well fitted curve in the direction sought with a large enough effect; an effect the other way counts as inactive or inconclusive; also: % of control where 0% means no effect; nearly all actives have a fitted effect of over 65% in size)
Method in brief: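 hNPCs seeded 350 cells/well, cultured 16–20 h; compounds added 1 h before ZIKV (2 FFU/cell), 37 C 6 h. Caspase-Glo 3/7 luminescence after 30 min RT; % inhibition from induction scaled to uninfected (0%) and infected (100%) wells.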

[10] = qHTS Assay for Identifying Gametocytocidal Compounds (AID 743244; active = well fitted curve in the direction sought with a large enough effect; an effect the other way counts as inactive or inconclusive; also: potency is read from the fitted curve at half-maximal effect); settings: P. falciparum 3D7 stage III-V gametocytes, alamarBlue, 72 h; max response: stronger effect = lower value
Method in brief: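 P. falciparum 3D7 stage III–V gametocytes (20,000 cells/well) were exposed to compounds for 72 h at 37 °C, 5% CO2. AlamarBlue was then added for 24 h; decreased resorufin fluorescence (Ex 525/Em 598 nm) indicated loss of viability.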

[11] = qHTS profiling for inhibitors of Plasmodium falciparum (HB3) proliferation (AID 743324; active = well fitted curve in the direction sought with a large enough effect; an effect the other way counts as inactive or inconclusive;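 also: 100% = DMSO vehicle wells and 0% = artemisinin-treated control wells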); settings: Plasmodium falciparum HB3 blood-stage proliferation; at 28.7 µM (top of the series)
Method in brief: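 SYBR Green fluorescence (485 ex/535 em) of lysed cultures, incubated overnight at room temperature in the dark, quantifies parasite DNA. Infected erythrocytes at 0.3% parasitemia and 2.5% hematocrit were exposed 72 h; values normalized to DMSO and 0.29 uM artemisinin controls.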

[12] = qHTS assay for measurement of the activity of small molecule inhibitors on Zika virus induced Caspase-3 activity in human astrocytoma cells (AID 1224859; active = well fitted curve in the direction sought with a large enough effect; an effect the other way counts as inactive or inconclusive;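 also: plate controls were ZIKV-infected untreated cells for no effect and uninfected cells for full effect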)
Method in brief: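 Luminescence read-out (Caspase-Glo 3/7, 30 min RT) of caspase activity in SNB-19 cells infected 6 h with ZIKV, 2 FFU/cell, after 1 h compound pretreatment; % inhibition from induction normalised to uninfected (0%) and infected (100%) wells.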

[13] = at 28.5 µM (top of the series) unless noted

Cc1ccc(S(=O)(=O)Nc2cc(Cl)ccc2C(=O)Nc2nc(-c3ccccc3)cs2)cc1
remaining parasite growth % (stronger effect = lower value) [1]: 11.7% | activity, percent of control [2]: 6.55% | parasite growth, % of DMSO control [3, 13]: 64.3% | parasite growth remaining, % of DMSO control (lower = more inhibition) [4, 13]: 16.4% | parasite growth, % of control (lower = inhibition) [5, 13]: 21.2% | growth, % of control [6, 13]: 49.7% | cell viability, % of control (lower = more cytotoxic) [7]: 172% | viability (% of control) [8]: 96.8% | Potency [9]: inactive

O=C(NC1CCNCC1)c1[nH]ncc1NC(=O)c1c(Cl)cccc1Cl
Potency [10]: 1.32 µM (active) and 2.64 µM (active) | remaining parasite growth % (stronger effect = lower value) [1]: 5.64% and 1.64% | activity, percent of control [2]: 9.64% and 5.01% | parasite growth, % of DMSO control [3, 13]: 10.8% | parasite growth remaining, % of DMSO control (lower = more inhibition) [4, 13]: 11.4% | parasite growth, % of control (lower = inhibition) [5, 13]: 22% | growth, % of control [6, 13]: 8.44% | cell viability, % of control (lower = more cytotoxic) [7]: 5.14% | viability (% of control) [8]: 2.11% | Potency [9]: inactive

C=CCn1c(=O)c2cnc(Nc3ccc(N4CCN(C)CC4)cc3)nc2n1-c1cccc(C(C)(C)O)n1
Potency [10]: 3.32 µM (active) | activity, percent of control [2]: 6.29% | parasite growth, % of DMSO control [3, 13]: 13.4% | parasite growth remaining, % of DMSO control (lower = more inhibition) [4, 13]: 13.2% | parasite growth, % of control (lower = inhibition) [5, 13]: 21.2% | growth, % of control [6, 13]: 16.5% | cell viability, % of control (lower = more cytotoxic) [7]: 169% | viability (% of control) [8]: 16.4% | Potency [9]: inactive

COc1cc(OC2CCN(C)CC2)ccc1Nc1ncc2c(n1)n(C1CCCC1)c(=O)n2C
remaining parasite growth % (stronger effect = lower value) [1]: 9.94% | activity, percent of control [2]: 3.56% | remaining proliferation (% of control), lower = more inhibition [11]: 1.94% | parasite growth, % of DMSO control [3, 13]: 9.89% | parasite growth remaining, % of DMSO control (lower = more inhibition) [4, 13]: 9.37% | parasite growth, % of control (lower = inhibition) [5, 13]: 18.2% | growth, % of control [6, 13]: 7.29% | cell viability, % of control (lower = more cytotoxic) [7]: 6.18% | viability (% of control) [8]: 3.73% | Potency [9]: inactive

C[C@H]1C[C@@H]2[C@@H]([C@@H](O)C[C@@]3(C)[C@H]2CC[C@]3(O)C(=O)CO)[C@@]2(C)C=CC(=O)C=C12
parasite growth, % of DMSO control ([3]; at 9.64 µM (top of the series)): 78.1% | parasite growth, % of DMSO control ([3]; at 28.5 µM (top of the series)): 59.3% | parasite growth remaining, % of DMSO control (lower = more inhibition) ([4]; at 9.64 µM (top of the series)): 93.1% | parasite growth remaining, % of DMSO control (lower = more inhibition) ([4]; at 28.5 µM (top of the series)): 84.7% | parasite growth, % of control (lower = inhibition) ([5]; at 9.64 µM (top of the series)): 62.6% | parasite growth, % of control (lower = inhibition) ([5]; at 28.5 µM (top of the series)): 62.7% | growth, % of control ([6]; at 9.64 µM (top of the series)): 93.3% | growth, % of control ([6]; at 28.5 µM (top of the series)): 57.2% | cell viability, % of control (lower = more cytotoxic) [7]: 111% | viability (% of control) [8]: 53.2%

Cc1c(CN2CCN(S(C)(=O)=O)CC2)sc2c(N3CCOCC3)nc(-c3cnc(N)nc3)nc12
parasite growth, % of DMSO control [3, 13]: 5.64% | parasite growth remaining, % of DMSO control (lower = more inhibition) [4, 13]: 14.2% | parasite growth, % of control (lower = inhibition) [5, 13]: 18.4% | growth, % of control [6, 13]: 5.68% | cell viability, % of control (lower = more cytotoxic) [7]: 16.1% | viability (% of control) [8]: 19.3% | Potency [12]: inactive

CNC(=O)CN1CCC(Oc2cc3c(Nc4cccc(Cl)c4F)ncnc3cc2OC)CC1
parasite growth, % of DMSO control [3, 13]: 11.2% | parasite growth remaining, % of DMSO control (lower = more inhibition) [4, 13]: 41.4% | parasite growth, % of control (lower = inhibition) [5, 13]: 16% | growth, % of control [6, 13]: 5.64% | cell viability, % of control (lower = more cytotoxic) [7]: 50.7% | viability (% of control) [8]: 7.61% | Potency [12]: inactive

CCOc1cc2ncc(C#N)c(Nc3ccc(F)c(Cl)c3)c2cc1NC(=O)C=CCN(C)C
remaining parasite growth % (stronger effect = lower value) [1]: -0.461% | activity, percent of control [2]: 3.39% | parasite growth, % of DMSO control [3, 13]: 8.27% | parasite growth remaining, % of DMSO control (lower = more inhibition) [4, 13]: 7.41% | parasite growth, % of control (lower = inhibition) [5, 13]: 9.55% | growth, % of control [6, 13]: 4.45% | cell viability, % of control (lower = more cytotoxic) [7]: 17.3% | viability (% of control) [8]: 9.88% | Potency [12]: inactive

Source: PubChem BioAssay (NCATS)
